Reference: PubChem BioAssay (NCI)
Compounds without any hit were thinned out: in the full panel of roughly 79,000, 15% have a hit. The source made the active and inactive calls. No stated cut-off is given here; in the data, active means growth inhibition above about 70%; inactive means the rest.

What was measured:
[1] = NCI Yeast Anticancer Drug Screen. Data for the sgs1 strain (AID 173);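 further: 0% = growth of vehicle-only control cultures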; conditions: S. cerevisiae sgs1 mutant, stronger effect = higher value
How it was run: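 A genetically defined yeast mutant is incubated with the test compound, and its growth is compared to that of the same strain given vehicle.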

[2] = NCI Yeast Anticancer Drug Screen. Data for the mlh1 rad18 strain (AID 175); conditions: S. cerevisiae mlh1 rad18 strain growth inhibition, stronger effect = higher value
How it was run: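 Steps: expose repair-defective yeast to compound; measure growth; express inhibition against vehicle-treated controls.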

[3] = NCI Yeast Anticancer Drug Screen. Data for the rad18 strain (AID 177); conditions: S. cerevisiae rad18 mutant growth inhibition, stronger effect = higher value
How it was run: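 Measured value is growth inhibition of a yeast strain bearing a DNA repair alteration, referenced to vehicle-treated cells.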

[4] = NCI Yeast Anticancer Drug Screen. Data for the wt1 strain (AID 149);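 further: 0% = growth of vehicle-treated wt1 cultures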; conditions: S. cerevisiae wt1 strain (SPY 50644) growth inhibition, stronger effect = higher value
How it was run: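 Readout: yeast growth inhibition, normalised to vehicle controls, in the wt1 strain exposed to test compounds.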

[5] = NCI Yeast Anticancer Drug Screen. Data for the rad50EPP+ strain (AID 151);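 further: 0% = growth of vehicle-treated control cultures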; conditions: S. cerevisiae rad50 mutant strain, stronger effect = higher value
How it was run: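 Read-out is yeast growth inhibition relative to vehicle; cells used were the rad50EPP+ strain.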

[6] = NCI Yeast Anticancer Drug Screen. Data for the rad50 strain (AID 155);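 further: 0% = growth of vehicle-only cultures of the same strain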; conditions: S. cerevisiae rad50 strain growth inhibition, stronger effect = higher value
How it was run: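 Compounds were tested on a yeast strain with an engineered DNA damage repair alteration; the reported value is growth inhibition normalised to vehicle treatment.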

[7] = NCI Yeast Anticancer Drug Screen. Data for the mec2-1 strain (AID 157); conditions: S. cerevisiae mec2-1 strain, stronger effect = higher value
How it was run: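 Using mec2-1 yeast: add compound, measure growth, express inhibition versus vehicle-treated cultures.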

[8] = NCI Yeast Anticancer Drug Screen. Data for the rad14 strain (AID 159);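 further: 0% = growth of vehicle-treated control cultures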; conditions: S. cerevisiae rad14 strain growth inhibition, stronger effect = higher value
How it was run: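 Compound-treated yeast with a defined DNA-repair lesion; growth inhibition normalised to vehicle-treated cultures.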

[9] = NCI Yeast Anticancer Drug Screen. Data for the sgs1 mgt1 strain (AID 161);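 further: 0% = growth of cultures given vehicle only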; conditions: S. cerevisiae sgs1 mgt1 strain, stronger effect = higher value
How it was run: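 Compounds are added to genetically altered yeast, and growth is compared with cultures given vehicle alone to give percent inhibition.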

[10] = NCI Yeast Anticancer Drug Screen. Data for the CLN2oe strain (AID 163);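 further: 0% = growth of vehicle-only control cultures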; conditions: S. cerevisiae CLN2oe strain, stronger effect = higher value
How it was run: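 Whole-cell yeast growth assay. A strain engineered for altered cell-cycle control received compound, and inhibition relative to vehicle-treated cultures was recorded.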

[11] = NCI Yeast Anticancer Drug Screen. Data for the cln2 rad14 strain (AID 165);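 further: 0% = growth equal to vehicle treated cultures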; conditions: S. cerevisiae cln2 rad14 strain, stronger effect = higher value
How it was run: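 Yeast strain cln2 rad14, bearing defects in cell cycle control and DNA repair, serves as the test system; values reflect growth inhibition compared with vehicle.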

[12] = NCI Yeast Anticancer Drug Screen. Data for the bub3 strain (AID 167); conditions: S. cerevisiae bub3 mutant strain, stronger effect = higher value
How it was run: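 Growth of a checkpoint-deficient yeast mutant is measured after compound exposure. Values represent inhibition relative to vehicle.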

[13] = NCI Yeast Anticancer Drug Screen. Data for the wt2 strain (AID 169);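 further: 0% = growth of vehicle-treated yeast cultures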; conditions: S. cerevisiae wt2 strain growth inhibition, stronger effect = higher value
How it was run: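 Treated yeast vs. vehicle-treated yeast: growth inhibition determined.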

[14] = NCI Yeast Anticancer Drug Screen. Data for the mlh1 strain (AID 171);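 further: 0% = growth of vehicle-treated control cultures of the same strain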; conditions: S. cerevisiae mlh1 strain growth inhibition, stronger effect = higher value
How it was run: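 A yeast strain with a defined genetic lesion serves as the test organism. Cultures receive compound or vehicle, and growth is measured.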

[15] = at 5.0 µM (retest, dose inferred, filed as 0.5)
[16] = at 50.0 µM (retest, dose inferred, filed as 5.0)

Measured: growth inhibition

CCOC(=O)C1=C(C)NC(C)=C(C(=O)OCC)C1c1ccc(C)cc1
inactive: [1]; at 1.2 µM 15% | [1]; at 3.7 µM 21% | [1]; at 11.0 µM 66% | [2]; [15] -37% | [3]; at 1.2 µM -2% | [3]; at 3.7 µM -2% | [3]; at 11.0 µM 20%
active: [1]; at 33.0 µM 98% | [1]; at 100.0 µM 96% | [2]; [16] 79% | [2]; at 50.0 µM 90.2% | [3]; at 33.0 µM 96% | [3]; at 100.0 µM 96%

O=C1CSC(=S)N1Cc1ccc(Cl)cc1Cl
inactive: [4]; at 1.2 µM 1% | [4]; at 3.7 µM 24% | [5]; at 1.2 µM 12% | [6]; at 1.2 µM -6% | [6]; at 3.7 µM 26% | [6]; [15] 29% | [7]; at 1.2 µM 1% | [7]; at 3.7 µM -1% | [7]; [15] 10% | [8]; at 1.2 µM 3% | [8]; at 3.7 µM 20% | [9]; [15] 41% | [10]; at 1.2 µM -10% | [10]; at 3.7 µM -11% | [11]; [15] 0% | [12]; at 1.2 µM -9% | [12]; at 3.7 µM 15% | [12]; [15] 14% | [13]; at 1.2 µM 12% | [13]; at 3.7 µM 55% | [14]; at 1.2 µM -13% | [14]; at 3.7 µM 8% | [1]; at 1.2 µM 2% | [1]; at 3.7 µM 33% | [2]; [15] 66% | [3]; at 1.2 µM -6% | [3]; at 3.7 µM 27%
active: [4]; at 11.0 µM 99% | [4]; at 33.0 µM 99% | [4]; at 100.0 µM 97% | [5]; at 3.7 µM 72% | [5]; at 11.0 µM 97% | [5]; at 33.0 µM 99% | [5]; at 100.0 µM 98% | [6]; at 11.0 µM 99% | [6]; at 33.0 µM 99% | [6]; [16] 98% | [6]; at 50.0 µM 99.1% | [6]; at 100.0 µM 98% | [7]; at 11.0 µM 93% | [7]; at 33.0 µM 99% | [7]; [16] 99% | [7]; at 50.0 µM 99.3% | [7]; at 100.0 µM 99% | [8]; at 11.0 µM 99% | [8]; at 33.0 µM 100% | [8]; at 100.0 µM 99% | [9]; [16] 99% | [9]; at 50.0 µM 99.4% | [10]; at 11.0 µM 96% | [10]; at 33.0 µM 99% | [10]; at 100.0 µM 98% | [11]; [16] 99% | [11]; at 50.0 µM 98.8% | [12]; at 11.0 µM 99% | [12]; at 33.0 µM 99% | [12]; [16] 98% | [12]; at 50.0 µM 99.3% | [12]; at 100.0 µM 99% | [13]; at 11.0 µM 100% | [13]; at 33.0 µM 100% | [13]; at 100.0 µM 99% | [14]; at 11.0 µM 99% | [14]; at 33.0 µM 99% | [14]; at 100.0 µM 99% | [1]; at 11.0 µM 99% | [1]; at 33.0 µM 99% | [1]; at 100.0 µM 99% | [2]; [16] 98% | [2]; at 50.0 µM 97% | [3]; at 11.0 µM 99% | [3]; at 33.0 µM 99% | [3]; at 100.0 µM 98%
